# This is part of a sample that, as a whole, favours compounds with a hit. Of some 83,000 tested, about 20% had one in any assay.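 Each cell line was grown in a 96-well plate and treated with one concentration of compound for 48 hours. Values below 10 were considered active.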 Activity calls are given as the source filed them.
# Test system: RXF 393 renal
# Experiment: NCI-60 one-dose screen, 48 h (100 = growth as untreated, 0 = no growth, -100 = all killed)
# Conditions: 10 µM unless noted
row,SMILES,growth
1,O=C(c1ccccc1)c1ccc2nc(-c3ccc(F)cc3)[nH]c2c1,49.2% (inactive)
2,CC1(C)CC[C@]2(C(=O)O)CC[C@]3(C)C(=CCC4[C@@]5(C)C[C@@H](O)[C@@H]6OC(c7ccc(F)cc7)OC[C@@]6(C)C5CC[C@]43C)C2C1 (some centres not stated),42.8% (inactive)
3,N/C(=N\c1nc2ccccc2s1)NC(=O)Nc1ccc(Cl)cc1Cl,-84% (active)
4,CCCCSc1nc(Nc2ccc(S(N)(=O)=O)cc2)c(C#N)c(-c2cc(OC)c(OC)c(OC)c2)n1,32.8% (inactive)
5,O=C(COc1ccc2c(c1)CCCC(=O)N2)NCc1ccccc1,93.2% (inactive)
6,Nc1nc(-c2ccccc2)c(N=Nc2ccc([N+](=O)[O-])cc2Cl)s1,109% (inactive)
7,CC1(C)CC[C@]2(C(=O)O)CC[C@]3(C)C(=CCC4[C@@]5(C)C[C@@H](O)[C@@H]6OC(c7cccc(Br)c7)OC[C@@]6(C)C5CC[C@]43C)C2C1 (some centres not stated),71.3% (inactive)
8,C#CCOc1ccc(/C=N/Nc2nc(-c3cc4cc(OC)ccc4oc3=O)cs2)cc1OC,-88.8% (active)
9,N#Cc1c(NCc2ccccc2)n[nH]c1Nc1ccccc1,60.7% (inactive)
10,COc1cc2oc(-c3cccc(C(=O)Nc4ccc(Cl)cc4)c3)cc(=O)c2c(OCC(=O)N[C@@H](Cc2ccccc2)C(=O)O)c1OC,111% (inactive)
11,Cn1cc(-c2cc3nc(-c4c[nH]c5ccc(Cl)cc45)cc(N)n3n2)c2ccccc21,-80.1% (active)
12,C#C[C@]1(O)CC[C@H]2[C@@H]3CC=C4c5sc(-c6ccc([N+](=O)[O-])cc6)nc5CC[C@]4(C)[C@H]3CC[C@@]21C,-21.7% (active)

# Source: PubChem BioAssay (NCI)
